# Laboratory results as given in PubChem BioAssay.
# Test: probe aLefty2 binding to arrayed compounds – biochemical, biotinylated probe, 635/667 nm fluorescence, primary screen (AID 1094);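 note: score merges spot fluorescence near 667 nm with spot signal-to-noise ratio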
# Details: small-molecule microarray, higher = more signal
row,Structure (SMILES),composite z-score
1,COc1ccc(NC(=O)O[C@H]2[C@H](OC(=O)Nc3ccccc3)[C@H](OC(=O)Nc3ccccc3)[C@@H](OC)O[C@@H]2CO)cc1,0.31
2,COCCOC(=O)N1C(=O)[C@@]2(c3ccccc31)[C@H](C(=O)N1CCN(c3ncccn3)CC1)[C@H]1C(=O)O[C@H](c3ccccc3)[C@H](c3ccccc3)N1[C@@H]2c1ccc(O)cc1,-0.122
3,CCCCO[C@H]1C[C@H]2C(I)=C[C@@H]1C(=O)[C@]21CO1,-0.126
4,COc1ccc(CN(C2=CC[C@@]3(C(N)=O)C(=O)C(Cl)=C(Cl)C(=O)[C@@]3(C#N)C2)S(=O)(=O)c2ccc(Br)cc2)cc1,0.0496
5,CCCCN1CC=CC23O[C@@H]4/C=C\CCC(C)OC(=O)C4[C@H]2C(=O)N(C(CO)C(C)C)[C@@H]3C1=O (stereo partly drawn),-0.166
6,[N-]=[N+]=NCc1ccccc1C[C@]1(C(N)=O)N=C(c2ccc(OCCCO)cc2)O[C@H]1c1ccccc1,0.158
7,C=CCNC(=O)[C@H]1[C@@H]2C(=O)O[C@@H](c3ccccc3)[C@@H](c3ccccc3)N2[C@@H](c2ccc(O)cc2)[C@]12C(=O)Nc1ccc(C#CC3(O)CCCCCC3)cc12,-0.0953
8,NCCCCCNC(=O)[C@@H]1C[C@@H]2C(=O)NCC(=O)N2[C@@H]1c1cccc(OCCO)c1,0.086
